Our source for the inhibition values is PubChem BioAssay AID651702 (NMMLSC, 2012).

Where “and” joins values, the source holds several entries; their conditions need not be identical. Identical values can stand only once. Hit rate of the full screen: of about 360,000 compounds, about 2,400 (0.67%) were called active.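 How the source made its calls: active means inhibition above about 55% (limit read from the data); inconclusive means no clear call, values can overlap the other calls; inactive means the rest.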 The list comes from a sample in which actives are over-represented; it also holds similar structures and randomly drawn compounds.

The nature of the experiment: LAMP-1 surface exposure blockers, TALL-104 cells – cell-based, flow cytometry, MLPCN library, primary screen (AID 651702). Particulars: TALL-104 LAMP-1 surface exposure, at 10 µM, hits give high values, cells stimulated with thapsigargin and PMA.
As to `COc1ccc(C(=O)NCC2CCCO2)cc1S(=O)(=O)NCc1ccc(Cl)cc1` (centres undefined), the inhibition was -5.7% (inactive).
Regarding `Cc1c(Cl)cccc1NC(=O)CCC(=O)N/N=C/c1ccco1`, the inhibition is 4.7% (inactive).
As for `CC(C)(C)n1nc2c(c1NC(=O)c1cc3ccccc3o1)CSC2`, the inhibition was 0% (inactive).
Turning to `CCOC(=O)C1=C(C)N(C[C@@H]2CC[C@@H](Cc3ccc(-c4ccccc4)cc3)O2)C(=O)NC1c1ccc([N+](=O)[O-])cc1` (some centres undefined), the inhibition is 1.6% (inactive).
Consider `CC(=O)NC(c1ccccc1)c1nc(-c2cccc(C(C)C)c2)cs1` (centres undefined), for which the inhibition is -1.9% (inactive).
The same measure for `COc1ccc(N=Nc2c(-c3ccc(OC)cc3)[nH]oc2=O)cc1`: -8.4% (inactive).
The same measure for `O=C(NCC(F)(F)F)Nc1nnc(C(F)(F)F)s1`: 4.2% (inactive).
The same measure for `Oc1ccccc1-c1cc(-c2ccc(Cl)cc2)n[nH]1`: 92.9% (active); for `CCOC(=O)[C@H]1[C@H]2COc3cc(OC)ccc3[C@@H]2N2C(=O)N(c3ccc(Br)cc3)C(=O)[C@@]12C`: -15.5% (inactive).
With `CCOC(=O)CN1CC23C=CC(O2)C(C(=O)Nc2ccc(F)cc2)C3C1=O` (centres undefined), the inhibition was 1.3% (inactive).
As to `O=C(O)C(F)(F)C(NCc1ccccc1)c1ccccc1` (centres undefined), the inhibition was 2.5% (inactive).
Then `COc1ccc(-c2cc(C(=O)N(C)Cc3ccccc3)c3ccccc3n2)cc1`, with 74.5% (active); and `CCC(C)CN1C(=O)CN(S(C)(=O)=O)CC1(C)C(=O)Nc1ccc2c(c1)OCCO2` (centres undefined), with -2% (inactive).
Regarding `COc1cc(Br)c(-c2sc(Nc3ccccc3)n[n+]2-c2ccccc2)cc1OC`, the inhibition is -3.6% (inactive).
Then `CCN1C(=O)[C@H]2[C@@H](c3ccc(SC4CCCCC4)c(OC)c3)N[C@@](Cc3ccccc3)(C(=O)OC)[C@H]2C1=O`, with -2.9% (inactive).
`C[N+](C)(C)CCNC(=O)c1c[nH]c2ccccc12`: the inhibition is -7.5% (inactive).
As to `COc1cccc(NC(=O)C2c3cc(OC)c(OC)cc3C(=O)N(C)C2c2cccnc2)c1` (centres undefined), the inhibition was 1.8% (inactive).
With `COc1cccc2oc(CCc3ccccc3)cc(=O)c12`, the inhibition is -4.5% (inactive).
The same measure for `OCCC1CN(Cc2cccn2-c2nccs2)CCN1CCc1ccccc1` (centres undefined): 1.1% (inactive); for `Cc1cc(NC(=O)CS(=O)(=O)c2cn(C)c3ccccc23)no1`: -1.6% (inactive).
Then `COC(=O)CCc1sc(Nc2ccc(Br)cc2)nc1-c1ccc(OC)cc1`, with 7.1% (inactive); and `CCOC(=O)C1(C)CCCN(C(=O)c2ccc(F)c(Cl)c2)C1` (centres undefined), with 71.1% (active).
The same measure for `COc1ccc(CC(NC(C)=O)C(=O)NC2CCN(C(=O)c3ccc(Cl)cc3)CC2)cc1` (centres undefined): -6.3% (inactive); for `Cc1ccc(-n2nc(N)c3c(=O)oc(N(C)C)nc32)cc1`: -0.9% (inactive).
Turning to `CC1=NCCN1S(=O)(=O)c1ccc(Br)c(C)c1`, the inhibition was -1.3% (inactive).
The same measure for `CS(=O)(=O)N(CC(O)Cn1c2ccccc2c2ccccc21)c1cccc2ccccc12` (centres undefined): 86.5% (active).
Then `O=C(O)c1cc(S(=O)(=O)N(Cc2ccccc2)c2ccccc2)ccc1Cl`, with -1% (inactive); and `O=C(NCc1ccccc1)C(c1cccnc1)N(C(=O)c1csnn1)c1ccc(F)cc1` (centres undefined), with 12.4% (inactive).
With `CCc1ccc(Nc2n[n+](-c3ccccc3)c(-c3cccc(Cl)c3Cl)s2)cc1`, the inhibition was 5.9% (inactive).
On to `COc1ccc(NC(=O)/C(Cl)=C(/Cl)S(=O)Cc2ccc(C)cc2)cn1` (centres undefined), for which the inhibition is 103% (active).
Turning to `Cc1ccc(NC(=O)Nc2cc(-c3ccccc3)nn2C)cc1Cl`, the inhibition was 3% (inactive).
The same measure for `CCc1ccccc1N(CC(=O)NCCSCc1ccco1)S(C)(=O)=O`: -0.4% (inactive).
Then `O=C(NC1=CC(=O)c2ccccc2C1=O)c1ccccc1`, with 108% (active).
As for `CC(C)(O)C#Cc1ccc(CN2CCC(CO)(CCc3ccccc3)CC2)cc1`, the inhibition was -3% (inactive).
The same measure for `Cc1nnc(SCC(=O)N2c3ccccc3C(C)(c3ccc(Cl)cc3)CC2(C)C)s1` (centres undefined): -0.3% (inactive).
Then `Cc1c(C(C)(C)O)[nH]c2ccc(C#N)cc12`, with 2.3% (inactive); and `O=C(COc1coc(CN2CCN(c3ccccc3)CC2)cc1=O)Nc1ccccc1F`, with 10.5% (inactive); and `CC(=O)c1c(C)[nH]c(C(=O)COC(=O)c2cccc(S(=O)(=O)N(C)c3ccccc3)c2)c1C`, with 75.4% (active).
Then `O=C(CNC(=O)N1CC(=O)Nc2ccccc21)Nc1ccc(Br)cc1F`, with 4.6% (inactive).
As for `COc1cccc(CN(C)CC(=O)NCc2ccccc2Cl)c1OC`, the inhibition is -3.5% (inactive).
Then `CCOC(=O)C1(CCOc2ccccc2)CCN(C(=O)c2cncs2)CC1`, with -0.8% (inactive); and `COc1ccccc1CNC(=O)c1cc(-c2cc(Cl)ccc2C)n[nH]1`, with 2.8% (inactive).
Then `CCCCNC(=O)C(C)N(CCN(C)C)C(=O)CCCCCN1C(=O)NC(c2ccc(Cl)cc2)C(C(=O)OCc2ccccc2)=C1C` (centres undefined), with 61.8% (active).
For `O=C(Nc1ccc(Cl)cn1)c1ccccc1-c1ccccc1`, the inhibition was -5.1% (inactive).
For `CCCCCC(O)(CCN1CCCCC1)c1ccccc1` (centres undefined), the inhibition is 1.7% (inactive).
Take `C#CCN1C(=O)C(O)(CC(=O)c2cc(OC)ccc2OC)c2ccccc21` (centres undefined): the inhibition was -1.2% (inactive).
On to `CCc1sc(C(=O)N2CCN(CC(=O)Nc3cccc(F)c3)CC2)cc1C`, for which the inhibition is -5.4% (inactive).
The same measure for `CCCCCn1nnnc1C1c2ccccc2C(=O)N1Cc1ccco1` (centres undefined): -4% (inactive); for `C=CCn1c(SCc2csc(C)n2)nc2scc(-c3ccc(C)o3)c2c1=O`: 62.3% (active); for `CCOC(=O)C1=C(C)NC2=C(C(=O)CC(C)(C)C2)C1c1ccsc1` (centres undefined): 0.2% (inactive).
The same measure for `COCCNC(=O)C(c1ccc(O)cc1)N(C(=O)CCC(=O)Nc1nccs1)c1ccc(C)cc1` (centres undefined): -4.4% (inactive); for `CCCCCNC(=O)C(c1ccc(OC)cc1)n1c(=O)c(-c2ccccc2)nc2ccccc21` (centres undefined): 5.5% (inactive).
The same measure for `COc1ccccc1NS(=O)(=O)c1ccc(C(=O)N2CCN(c3ccccc3O)CC2)cc1`: 2.1% (inactive).
`NS(=O)(=O)c1ccc(-c2ccc(/C=C3\SC(=O)NC3=O)o2)cc1`: the inhibition was -14.3% (inactive).
Then `OCCNc1nc(Nc2ccc(Cl)c(Cl)c2)nc2ccccc12`, with 57.7% (active).
The same measure for `O=C(O)Cc1csc(-c2cccc(Oc3ccccc3)c2)n1`: -3.1% (inactive) and -3.3% (inactive); for `CCCCN1CC(COCc2ccccc2)OCCS1(=O)=O` (centres undefined): -5.6% (inactive); for `CC1CC(C)CN(CCOc2cccc3ccccc23)C1` (centres undefined): 7.6% (inactive).
`N=c1c2c(-c3ccccc3)c(-c3ccccc3)oc2ncn1Cc1ccco1`: the inhibition is 59.7% (active).
